Results filed as inconclusive are left out. Active and inactive are the calls of the source. How the source made its calls: active means hit-call score of the fitted dose curve at least 0.9, where 1 is the maximum; inconclusive means response in the unintended direction; inactive means score below 0.9.

Data on 33 compounds can be found in PubChem BioAssay (EPA / NIEHS).

Read-out in the assay: HMG-CoA synthase (HMGCS2), HMGCS2 (gene 3158)
As to the kind of experiment: CLD_HMGCS2_6hr: CellzDirect (CLD) Gene Expression Assay for HMG-CoA synthase (HMGCS2) at 6 hours (AID 2283682).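 Further: actives raise HMGCS2 transcript above the 0.2% DMSO vehicle baseline.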 The protocol:
CLD_6hr is a cell-based, multiplexed-readout assay that uses hepatocyte, a human liver primary cell, with measurements taken at 6 hours after chemical dosing in a 96-well plate.CLD_HMGCS2_6hr is one of 16 assay component(s) measured or calculated from the CLD_6hr assay. It is designed to make measurements of mRNA induction, a form of inducible reporter, as detected with chemiluminescence signals by Quantitative Nuclease Protection Assay (qNPA) technology.Data from the assay component CLD_HMGCS2_6hr was analyzed at the endpoint, CLD_HMGCS2_6hr, in the positive analysis fitting direction relative to DMSO as the negative control and baseline of activity. Using a type of inducible reporter, gain-of-signal activity can be used to understand changes in the reporter gene as they relate to the gene HMGCS2. Furthermore, this assay endpoint can be referred to as a primary readout. To generalize the intended target to other relatable targets, this assay endpoint is annotated to the lyase intended target family, where subfamily is HMG-CoA synthase.
Human hepatocyte cultures were treated daily for two consecutive days with fresh dosing solutions containing appropriate concentrations of the 320 ToxCast chemicals (chemical identities were blinded to CellzDirect and other ToxCast collaborators), vehicle control (0.2% DMSO), and positive control inducers as summarized in Table 1. Due to the large number of treatment groups and chemicals examined, the ToxCast chemicals were divided into two groups (spanning two independent cultures of hepatocytes from separate donor preparations (Hu778: ToxCast plates 1 and 2; Hu776: ToxCast plates 3 and 4). Each preparation of human hepatocyte cultures was treated with respective vehicle control, medium only control, set of six positive controls/reference chemicals for the five hepatic receptor pathways, and a subset of eight of the ToxCast chemicals (indoxacarb, pyrithiobac-sodium, norflurazon, cyhalofop-butyl, methomyl, thiram, acetochlor, and propiconazole). These replicate data, coupled with internal replicates designed within the blinded ToxCast chemical library, provided additional data to evaluate interindividual differences between hepatocyte preparations and their potential impact on chemical profiles.Cell morphology and integrity were evaluated using phase-contrast microscopy as an indicator of hepatocyte cell health (Tyson & Green, 1987). Cultures for each treatment group (i.e., media, vehicle [0.2% DMSO], positive control inducers [multiple concentrations], and the ToxCast chemicals [multiple concentrations]) were observed and cell morphology was assessed relative to vehicle control cultures at each harvest time point (0, 6, 24, or 48 h). […] Images were evaluated at the conclusion of the study to assess changes in cell integrity and account for the effects of chemical exposure on uncharacteristic changes in concentration-dependent gene expression profiles. The results from these determinations of apparent cytotoxicity were annotated (yes/no) alongside the corresponding qNPA data for reference.At the conclusion of each treatment period, hepatocyte cultures (96-well) were washed with 1 volume of HBSS, lysed by addition of 25 ul ArrayPlate lysis buffer (HTG, Tucson, AZ), and 70 ul/well of Denaturation Oil, denatured by incubation at 95C for 10 min, and frozen at approximately -70C until analysis by nuclease protection assay (qNPA) (Roberts et al., 2007). For qNPA analysis, cell lysates were thawed at 50C for approximately 30 min, qNPA probes were added, and samples were incubated at 95C for 10 min to begin the detection process by denaturing the target RNA, dissociating the duplexes and secondary structure hybridization. At the conclusion of the hybridization period, S1 nuclease reagent was added to each sample to digest all nonprotected nucleotides at 50C for 60-90 min. […]
Take `CN(C)C(=S)SSC(=S)N(C)C`: the compound was called inactive.
As to `CCCC1COC(Cn2cncn2)(c2ccc(Cl)cc2Cl)O1` (stereo not drawn), the result was inactive.
The same measure, in the same setting: for `COC(=O)C=C(C)OP(=O)(OC)OC` the value was “inactive”; for `Cc1ccc(-c2c(Cl)nc(C#N)n2S(=O)(=O)N(C)C)cc1`, “inactive”.
`CC1COC(Cn2cncn2)(c2ccc(Oc3ccc(Cl)cc3)cc2Cl)O1` (stereo not drawn): the outcome was inactive.
Regarding `CCOc1cc(Oc2ccc(C(F)(F)F)cc2Cl)ccc1[N+](=O)[O-]`, the call was inactive.
Turning to `CCCN(CCC)c1c([N+](=O)[O-])cc(S(N)(=O)=O)cc1[N+](=O)[O-]`, the outcome was inactive.
As to `CCNc1nc(Cl)nc(NC(C)C)n1`, the call was inactive.
With `CCOC(=O)CC(SP(=S)(OC)OC)C(=O)OCC` (stereo not drawn), the call was inactive.
Take `CC(C)C1(C)N=C(c2nc3ccccc3cc2C(=O)O)NC1=O` (stereo not drawn): the compound was classed as inactive.
In the case of `C=CCC1=C(C)[C@@H](OC(=O)[C@@H]2[C@@H](C=C(C)C)C2(C)C)CC1=O`, the call was inactive.
On the same count and under the same terms, for `COc1nc(C)nc(NC(=O)NS(=O)(=O)c2ccccc2Cl)n1` the value was “inactive”.
As for `CNC(=S)S`, the result was inactive.
Consider `CCCCC(CC)COC(=O)c1ccccc1C(=O)OCC(CC)CCCC` (stereo not drawn), for which the compound was called inactive.
Usually AC50 stands for the concentration at which the activity in the assay is half-maximal. With `O=C(O)c1nc(Cl)ccc1Cl`, the AC50 is 1.89 µM (active).
In the case of `O=C(O)COc1nc(Cl)c(Cl)cc1Cl`, the call was inactive.
Consider `O=C(Nc1ccccc1)Nc1ccnc(Cl)c1`, for which the compound was called inactive.
In the case of `CCOP(=S)(OCC)SCn1c(=O)oc2cc(Cl)ccc21`, the compound was called inactive.
As to `COC(=O)N(OC)c1ccccc1COc1ccn(-c2ccc(Cl)cc2)n1`, the result was inactive.
On the same count and under the same terms, for `COc1nc(C)nc(NC(=O)NS(=O)(=O)c2ccccc2CCC(F)(F)F)n1` the value was “inactive”; for `C=CCC1=C(C)C(OC(=O)C2C(C=C(C)C)C2(C)C)CC1=O` (stereo not drawn), “inactive”.
Take `COC(=O)C(C)Oc1ccc(Oc2ccc(Cl)cc2Cl)cc1` (stereo not drawn): the compound was called inactive.
Regarding `N#Cc1nn(-c2c(Cl)cc(C(F)(F)F)cc2Cl)c(N)c1S(=O)C(F)(F)F` (stereo not drawn), the outcome was inactive.
Consider `N#Cc1cc(Br)c(O)c(Br)c1`, for which the compound was classed as inactive.
Take `CCCCOC(=O)c1ccccc1C(=O)OCCCC`: the compound was classed as inactive.
Regarding `C#CCOS(=O)OC1CCCCC1Oc1ccc(C(C)(C)C)cc1` (stereo not drawn), the compound was classed as inactive.
Regarding `COc1cnc(OC)n2nc(NS(=O)(=O)c3c(OCC(F)F)cccc3C(F)(F)F)nc12`, the outcome was inactive.
For the compound `CC(C)(C)c1ccc(CSc2cnn(C(C)(C)C)c(=O)c2Cl)cc1`, the result was inactive.
For the compound `CCc1nn(C)c(C(=O)NCc2ccc(C(C)(C)C)cc2)c1Cl`, the result was inactive.
Turning to `COC(=O)c1ccccc1C(=O)OC`, the compound was classed as inactive.
As for `COP(N)(=O)SC` (stereo not drawn), the call was inactive.
Regarding `CCON=C(CC)C1=C(O)CC(c2c(C)cc(C)cc2C)CC1=O` (stereo not drawn), the compound was called inactive.
The same measure, in the same setting: for `N#CC(CCc1ccc(Cl)cc1)(Cn1cncn1)c1ccccc1` (stereo not drawn) the value was “inactive”.
